Reference: PubChem BioAssay (NCI)
About 83,000 compounds went through this panel and 20% of them were active in at least one assay; those are over-represented in the sample as a whole.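 Cells were grown in 96-well plates and exposed to the test compound at a single concentration for 48 hours; results are reported as percent growth, with values below 10 considered active.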 A number with no mark means an inactive call. Active and inactive are the calls of the source.

Legend:
Experiment in all cases: NCI-60 one-dose screen, 48 h (100 = growth as untreated, 0 = no growth, -100 = all killed)
Conditions in all cases: 10 µM unless noted
[1] = tested on: DU-145 prostate
[2] = tested on: K-562 leukemia
[3] = tested on: MALME-3M melanoma
[4] = tested on: MDA-MB-231 breast
[5] = tested on: RXF 393 renal
[6] = tested on: SF-268 CNS
[7] = tested on: SF-295 CNS
[8] = tested on: SF-539 CNS
[9] = tested on: M14 melanoma
[10] = tested on: HCT-15 colon
[11] = tested on: HT29 colon
[12] = tested on: SNB-75 CNS
[13] = tested on: SNB-19 CNS
[14] = tested on: U251 CNS
[15] = tested on: PC-3 prostate
[16] = tested on: SK-MEL-5 melanoma
[17] = tested on: UACC-62 melanoma
[18] = tested on: LOX IMVI melanoma
[19] = tested on: SK-MEL-28 melanoma

Row | SMILES | growth [1] | growth [2] | growth [3] | growth [4] | growth [5] | growth [6] | growth [7] | growth [8] | growth [9] | growth [10] | growth [11] | growth [12] | growth [13] | growth [14] | growth [15] | growth [16] | growth [17] | growth [18] | growth [19]
1 | CC/C=C\C[C@H](O)C/C=C1/C(=O)C(Cl)=C[C@@H]1C/C=C\CCCC(=O)O | 75.9% | 3.74% (active) | 21.7% | 43.5% | 64.2% | 55.9% | 89.2% | 66% | 35.7% | 16.2% | 18.7% | 71.7% | 74.7% | 17.5% | 43.7% | 69.1% | 1.46% (active) | 4.09% (active) | 43.7%
2 | CC(C)N(Cc1ccc(CN(C(=O)CCl)C(C)C)cc1)C(=O)CCl | 12% | 14% | -63.2% (active) | -2.71% (active) | 45.6% | -50.7% (active) | 28.2% | -84% (active) | 1.15% (active) | 0.15% (active) | -49.7% (active) | -60.5% (active) | 63.2% | -41% (active) | 29.7% | 17.9% | 2.74% (active) | -61.2% (active) | 33.1%
3 | Cc1sc2nc(CSc3nnc(-c4ccco4)o3)[nH]c(=O)c2c1C | 114% | 75.6% | 128% | 106% | 98.3% | 106% | 107% | 122% | 122% | 90.7% | 118% | 108% | 106% | 88% | 102% | 97.5% | 108% | 99.2% | 110%
4 | Cc1ccc2nc(SCn3nnc4ccccc4c3=O)[nH]c2c1 | 96.5% | 74.4% | 323% | 97.9% | 117% | 111% | 109% | 86.4% | 102% | 125% | 102% | 88% | 108% | 103% | 103% | 101% | 98.4% | 100% | 121%
5 | CCCS(=O)(=O)c1nc(NC2CC2)cc(-c2ccc3c(ccn3C3CC(C)(C)NC(C)(C)C3)c2)n1 | 8.45% (active) | -52.6% (active) | -56.3% (active) | -78.8% (active) | -87.3% (active) | -48.7% (active) | -48.9% (active) | -88.1% (active) | -78.2% (active) | -71.4% (active) | -48% (active) | -16.2% (active) | 38.9% | -65.5% (active) | 17.4% | 16.2% | -83.1% (active) | -91.5% (active) | -59.2% (active)
6 | CCOC(=O)c1cc(/C(=N\O)c2cc(OC)c(OC)c(OC)c2)n2cc(C)cc(C)c12 | 41.9% | 12.5% | 37.8% | 34.7% | 36.1% | 38.7% | 1.85% (active) | 15.8% | 10.5% | 17.9% | 6.89% (active) | 25.1% | 40.5% | 12.6% | 41% | 12.1% | 19.8% | 31.8% | 56.1%
7 | CC(=O)c1cc(C(=O)c2ccc3c(c2)Sc2ccccc2N3)c2cc(C)ccn12 | 0.638% (active) | 5% (active) | 68.2% | 3.24% (active) | 49.3% | 22.1% | -1.7% (active) | -32.5% (active) | 17.2% | 8.38% (active) | -57% (active) | 9.11% (active) | 31.6% | 11.3% | 18% | -26.6% (active) | 30.2% | 17% | 56.1%
8 | CN1CCN(CCCOc2ccc3nc(Nc4ccc(C(F)(F)F)c(Cl)c4)ccc3c2)CC1 | 20.1% | -47.2% (active) | -47.1% (active) | -53.3% (active) | 6.61% (active) | 11.5% | -52.8% (active) | -49% (active) | -19.8% (active) | -36.9% (active) | -67.2% (active) | 4.61% (active) | -41.2% (active) | -62.3% (active) | 8.45% (active) | 34.1% | -36.3% (active) | -83.1% (active) | -73.2% (active)
9 | Cc1ccc2c(c1)C(C)Cc1c(ncnc1-n1cnc3ccccc31)N2C (stereo not drawn) | 8.43% (active) | 6.64% (active) | 65.6% | 25.1% | 21.5% | 34.1% | -11.4% (active) | -33.1% (active) | 18.1% | 12.3% | 4.56% (active) | -10.3% (active) | 34% | 18.4% | 21.9% | 12.2% | 26% | 34% | 61.8%
10 | O=C(c1ccccc1)C(Cl)C(Cl)c1ccccc1 (stereo not drawn) | 45.7% | -1.74% (active) | 4.33% (active) | 25.8% | 17.2% | 82.5% | 104% | 31% | 46.8% | -7.84% (active) | 20.4% | 70.7% | 92% | 78% | 83% | 88.8% | 0.557% (active) | -64.9% (active) | 67.3%
11 | COc1cc(-c2csc(NC(=O)c3cc(C(F)(F)F)cc(C(F)(F)F)c3)n2)cc(OC)c1OC | 35% | 14.4% | 3.36% (active) | 41.1% | 56.7% | 35.4% | 33.9% | 56% | 32.3% | 15.6% | 21.3% | 52.5% | 29.9% | 21% | 10.6% | -30.1% (active) | 3.9% (active) | 26.5% | 40.8%
12 | Cc1ccc2nc(-c3c(CCCO)noc3N)[nH]c(=O)c2c1 | 117% | 68% | 96.6% | 105% | 153% | 111% | 99.6% | 97.3% | 107% | 105% | 113% | 82.2% | 113% | 99.6% | 96% | 99.6% | 104% | 100% | 112%
13 | CC(=O)N1Cc2ccccc2C(C)Cc2cc(Cl)ccc21 (stereo not drawn) | 114% | 102% | 103% | 102% | 124% | 104% | 110% | 107% | 103% | 105% | 97.6% | 101% | 101% | 105% | 95.8% | 103% | 98% | 105% | 112%
14 | CCSc1nnc(NC(=O)COc2ccc(Cl)cc2C)s1 | 106% | 103% | 106% | 111% | 89.3% | 110% | 94.2% | 103% | 105% | 102% | 115% | 110% | 95.2% | 99.4% | 104% | 97.3% | 98.7% | 93.8% | 114%
15 | CC1Cc2c(N(C)C)ncnc2N(C)c2ccc(Cl)cc21 (stereo not drawn) | 52.4% | 14.3% | 51.4% | 55% | 42.6% | 44.5% | 3.45% (active) | 4.81% (active) | 22.2% | 18.8% | 10.8% | -12.4% (active) | 39.1% | 27.3% | 32.9% | 11.1% | 33.2% | 35.8% | 52.4%
16 | c1ccc2c(c1)Oc1ccccc1C2C1c2ccccc2Oc2ccccc21 | 93.6% | 93.6% | 108% | 93.1% | 94.2% | 97.2% | 96.1% | 96.5% | 99.1% | 93.3% | 82.8% | 86.2% | 97.1% | 99.3% | 85.7% | 100% | 86.7% | 86.5% | 110%
17 | CC1(C)OC2COC3(C(=O)O)OC(C)(C)OC3C2O1 (stereo not drawn) | 108% | 101% | 109% | 88.3% | 111% | 95.9% | 103% | 101% | 99.9% | 98.8% | 99.8% | 87.2% | 92.1% | 102% | 100% | 102% | 97.7% | 95.6% | 107%
